Measurements from PubChem BioAssay (Tox21).
Results filed as inconclusive are left out. The source made the active and inactive calls. Unless noted, calls follow the shape of the dose curve; as a rule, active = well fitted curve in the direction sought with a large enough effect in the repeat runs; inconclusive = weak or mixed curves; inactive = flat fitted curve, though single readings scatter.

What was measured:
[1] = qHTS assay to test for compound auto fluorescence at 535 nm (green) in HEK293 cells (AID 720680)
[2] = qHTS assay to test for compound auto fluorescence at 460 nm (blue) in HEK293 cell free culture (AID 720681)
Procedure, shortened: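 Blue fluorescence (Ex 405/Em 460 nm, triamterene-equivalent) was read immediately after pin transfer of compound or DMSO into medium (DMEM, 10% FBS) without cells.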

[3] = qHTS assay to test for compound auto fluorescence at 535 nm (green) in HEK293 cell free culture (AID 720682)
Procedure, shortened: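 Fluorescein serves as the green reference fluorophore; each compound's intrinsic emission at 535 nm (excitation 485 nm) is reported as an equivalent amount of that dye, measured in serum-containing DMEM without cells.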

[4] = qHTS assay to test for compound auto fluorescence at 590 nm (red) in HEK293 cell free culture (AID 720683)
Procedure, shortened: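 Red-channel autofluorescence of compounds in culture medium (DMEM, 10% FBS), no cells, measured at 540/590 nm. Rose Bengal sodium is the reference fluorophore for equivalence.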

[5] = qHTS assay to test for compound auto fluorescence at 590 nm (red) in HepG2 cell free culture (AID 720684)
Procedure, shortened: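 Plate contents were MEM with 10% FBS plus test compound or DMSO, no cells. Fluorescence was recorded with 540 nm excitation and 590 nm emission.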

[6] = qHTS assay to test for compound auto fluorescence at 460 nm (blue) in HepG2 cell free culture (AID 720685)
Procedure, shortened: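 Compound (23 nL) or DMSO pinned into cell-free MEM with 10% FBS; blue fluorescence read at 405/460 nm excitation/emission, expressed as auto-fluorescence equivalency to triamterene.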

[7] = qHTS assay to test for compound auto fluorescence at 535 nm (green) in HepG2 cell free culture (AID 720686)
[8] = qHTS assay to test for compound auto fluorescence at 460 nm (blue) in HepG2 cells (AID 720687)
Procedure, shortened: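 Blue-channel autofluorescence (Ex/Em 405/460 nm, triamterene-equivalent) was measured after 1 hr compound exposure at 37 C, 5% CO2. Cells were HepG2, plated overnight at 37 C in MEM plus 10% FBS.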

[9] = molecular target: Glucocorticoid receptor (Homo sapiens) (UniProt P04150); test: qHTS assay to identify small molecule agonists of the glucocorticoid receptor (GR) signaling pathway (AID 720691; active = well fitted activation curve with a large enough effect in the signal ratio in the repeat runs, not every such curve was filed as active; the % refers to the signal ratio)
Sequence of Glucocorticoid receptor (Homo sapiens) (P04150 whole entry, looked up): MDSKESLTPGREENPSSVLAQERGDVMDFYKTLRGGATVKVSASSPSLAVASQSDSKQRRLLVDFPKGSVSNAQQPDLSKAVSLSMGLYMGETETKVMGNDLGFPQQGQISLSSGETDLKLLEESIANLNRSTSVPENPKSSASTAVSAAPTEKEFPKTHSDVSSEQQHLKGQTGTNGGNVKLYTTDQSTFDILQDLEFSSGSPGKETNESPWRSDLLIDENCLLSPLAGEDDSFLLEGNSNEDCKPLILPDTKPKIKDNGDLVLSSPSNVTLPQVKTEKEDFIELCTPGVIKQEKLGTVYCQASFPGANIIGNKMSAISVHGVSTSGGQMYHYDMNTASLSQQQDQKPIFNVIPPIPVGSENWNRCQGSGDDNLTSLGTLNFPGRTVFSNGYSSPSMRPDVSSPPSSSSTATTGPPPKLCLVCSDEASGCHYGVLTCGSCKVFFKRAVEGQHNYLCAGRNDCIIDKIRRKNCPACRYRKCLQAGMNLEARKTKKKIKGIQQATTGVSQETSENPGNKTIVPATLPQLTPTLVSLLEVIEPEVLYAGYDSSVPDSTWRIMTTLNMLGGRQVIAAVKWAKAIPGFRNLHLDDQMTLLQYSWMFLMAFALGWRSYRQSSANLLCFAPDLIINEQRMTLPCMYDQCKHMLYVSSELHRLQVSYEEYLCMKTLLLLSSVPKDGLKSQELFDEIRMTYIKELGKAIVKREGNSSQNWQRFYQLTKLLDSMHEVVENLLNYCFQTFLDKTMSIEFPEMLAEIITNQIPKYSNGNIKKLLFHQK
Procedure, shortened: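 qHTS in GR-bla HeLa cells: 4 h settling at 37 C/5% CO2, 18 h compound incubation at 37 C, 2 h LiveBLAzer B/G FRET substrate at room temperature, fluorescence intensity measured.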
% is scaled to controls: 0 for no effect and ±100 for the full control effect.

CC(C)CCO
inactive: outcome [1] | outcome [2] | outcome [3] | outcome [4] | outcome [5] | outcome [6] | outcome [7] | outcome [8]

COC(=O)CCC(=O)O
inactive: outcome [1] | outcome [2] | outcome [3] | outcome [4] | outcome [5] | outcome [6] | outcome [7]

C=C(C)C(=O)OCCCCCCOC(=O)C(=C)C
inactive: outcome [1] | outcome [2] | outcome [3] | outcome [4] | outcome [5] | outcome [6] | outcome [7] | outcome [8] | Potency [9]

O=C1NC2NC(=O)NC2N1 (stereo not given)
inactive: outcome [1] | outcome [2] | outcome [3] | outcome [4] | outcome [5] | outcome [6] | outcome [7]

O=C(Nc1cccc(C2=NCCN2)c1)Nc1cccc(C2=NCCN2)c1
inactive: outcome [1] | outcome [2] | outcome [3] | outcome [4] | outcome [5] | outcome [6] | outcome [7] | outcome [8] | Potency [9]

C1=C\CC/C=C\CC/1
inactive: outcome [1] | outcome [2] | outcome [3] | outcome [4] | outcome [5] | outcome [6] | outcome [7] | outcome [8]

CCCCCCCCCCCCCCCC(=O)NCCO
inactive: outcome [1] | outcome [2] | outcome [3] | outcome [4] | outcome [5] | outcome [6] | outcome [7] | outcome [8]

CC(C)C(=O)c1ccccc1
inactive: outcome [1] | outcome [2] | outcome [3] | outcome [4] | outcome [5] | outcome [6] | outcome [7] | outcome [8]

COc1ccc(OC)c(NC(=O)CC(C)=O)c1
inactive: outcome [1] | outcome [2] | outcome [3] | outcome [4] | outcome [5] | outcome [6] | outcome [7] | outcome [8]

O=C1OC(=O)c2cc(Oc3ccc4c(c3)C(=O)OC4=O)ccc21
inactive: outcome [1] | outcome [2] | outcome [3] | outcome [4] | outcome [5] | outcome [6] | outcome [7] | outcome [8]

Cc1ccccc1C
inactive: outcome [1] | outcome [2] | outcome [3] | outcome [4] | outcome [5] | outcome [6] | outcome [7] | outcome [8] | Potency [9]

BrC/C=C/CBr
inactive: fluorescence, % of fluorescein [1] 0.0238% [at 18.6 µM] | fluorescence, % of fluorescent control [2] -0.0065% [at 18.6 µM] | activity change [3] 0.0973% [at 18.6 µM] | fluorescence, % of fluorescent control [4] -0.0344% [at 18.6 µM] | fluorescence, % of Rose Bengal [5] 0.0351% [at 18.6 µM] | fluorescence, % of fluorescent control [6] -0.08% [at 18.6 µM] | fluorescence, % of fluorescein control [7] -0.0214% [at 18.6 µM] | fluorescence, % of fluorescent control [8] 0.058% [at 18.6 µM]

Cc1c(C(C)C)c(=O)n(-c2ccccc2)n1C
inactive: outcome [1] | outcome [2] | outcome [3] | outcome [4] | outcome [5] | outcome [6] | outcome [7] | outcome [8]

OC[C@@H](O)[C@H](O)[C@@H](O)[C@@H](O)CO
inactive: outcome [1] | outcome [2] | outcome [3] | outcome [4] | outcome [5] | outcome [6] | outcome [7] | outcome [8]

O=C(CN1CCN(Cc2ccc3c(c2)OCO3)CC1)N1c2ccccc2Sc2ccccc21
inactive: outcome [1] | outcome [2] | outcome [3] | outcome [4] | outcome [5] | outcome [6] | outcome [7]

CCC(C)(C)C1CCC(=O)CC1
inactive: outcome [1] | outcome [2] | outcome [3] | outcome [4] | outcome [5] | outcome [6] | outcome [7] | outcome [8]

CCC(O)C(C)(C)C (stereo not given)
inactive: outcome [1] | outcome [2] | outcome [3] | outcome [4] | outcome [5] | outcome [6] | outcome [7]

CCS(=O)(=O)CCn1c([N+](=O)[O-])cnc1C
inactive: fluorescence, % of fluorescein [1] 0.101% [at 18.6 µM] | fluorescence, % of fluorescent control [2] 0.0677% [at 18.6 µM] | activity change [3] 0.0328% [at 18.6 µM] | fluorescence, % of fluorescent control [4] -0.106% [at 18.6 µM] | fluorescence, % of Rose Bengal [5] 0.0121% [at 18.6 µM] | fluorescence, % of fluorescent control [6] 0.0838% [at 18.6 µM] | fluorescence, % of fluorescein control [7] -0.0978% [at 18.6 µM] | fluorescence, % of fluorescent control [8] 0.0125% [at 18.6 µM]

CC(C)(C)c1ccc(C=O)cc1
inactive: outcome [1] | outcome [2] | outcome [3] | outcome [4] | outcome [5] | outcome [6] | outcome [7] | outcome [8] | Potency [9]

C=CCOc1c(Br)cc(Br)cc1Br
inactive: outcome [1] | outcome [2] | outcome [3] | outcome [4] | outcome [5] | outcome [6] | outcome [7] | outcome [8] | Potency [9]

O=C(Oc1ccccc1C(=O)O)c1ccccc1O
inactive: outcome [1] | outcome [2] | outcome [3] | outcome [4] | outcome [5] | outcome [6] | outcome [7] | outcome [8]

CN(C1CCCCC1)S(=O)(=O)c1ccccc1N
inactive: outcome [1] | outcome [2] | outcome [3] | outcome [4] | outcome [5] | outcome [6] | outcome [7] | outcome [8]

CCNC(=O)NCCCOc1cccc(CN2CCCCC2)c1
inactive: outcome [1] | outcome [2] | outcome [3] | outcome [4] | outcome [5] | outcome [6] | outcome [7] | outcome [8] | Potency [9]

NS(=O)(=O)c1ccccc1OC(F)(F)F
inactive: outcome [1] | outcome [2] | outcome [3] | outcome [4] | outcome [5] | outcome [6] | outcome [7]

CCC(C)(CCC(C)C)C(=O)[O-].CCC(C)(CCC(C)C)C(=O)[O-].[Zn+2] (stereo not given)
inactive: outcome [1] | outcome [2] | outcome [3] | outcome [4] | outcome [5] | outcome [6] | outcome [7] | outcome [8]

NC(=O)C1(N2CCCCC2)CCN(CCCC(=O)c2ccc(F)cc2)CC1
inactive: outcome [1] | outcome [2] | outcome [3] | outcome [4] | outcome [5] | outcome [6] | outcome [7] | outcome [8] | Potency [9]
